# Test results from PubChem BioAssay AID686978 (National Center for Advancing Translational Sciences (NCATS), 2013).
# In all, about 420,000 compounds went through this assay and about 64,000 (15%) were called active. Roughly 27% stayed inconclusive and do not appear here. Calls come from the whole dose curve; as a rule, active = well fitted inhibition curve with a large enough effect; inconclusive = small, poorly fitted or top-dose-only effect; inactive = flat fitted curve, though single readings scatter. The list is a sample of the results. Entries that show only a call come without a potency.
# Experiment: qHTS for Inhibitors of human tyrosyl-DNA phosphodiesterase 1 (TDP1): qHTS in cells in absence of CPT; note: nearly all actives have a fitted effect of over 55% in size
# Conditions: DT40 Tdp1-/- hTDP1 cells, no CPT, ATP luminescence, 48 h; activity change, negative = growth inhibition: at 46.2 µM (top of the series)
# Summary of the method: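 Stably hTDP1-transfected Tdp1-null chicken DT40 cells were treated with library compounds minus camptothecin and grown for at least 48 hr at 37 °C, after which cellular ATP was quantified by luminescence.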
# Potency is the fitted concentration of half-maximal effect.
row,Structure (SMILES),Potency
1,Cn1c(=O)oc2cc(S(=O)(=O)NCCC(=O)NCc3ccccc3Cl)ccc21,inactive
2,Cc1nc2nc[nH]n2c(=O)c1NC(=O)c1cccc(OCC(C)C)c1,inactive
3,CC(Oc1ccc(Cl)cc1Cl)C(=O)/C=C/N(C)C (stereo not given),inactive
4,O=C1OC[C@@H]2CCCN2C(=O)[C@H](CC(=O)N(CCO)Cc2ccccc2)C/C=C\CC[C@@H]1Cc1ccc(F)cc1,18.4 µM (active)
5,O=C(Nc1cccc(C(F)(F)F)c1)c1cnccn1,inactive
6,Cc1ccc(C(=O)N/C(=C/c2cccs2)C(=O)NCC2CCCO2)cc1 (stereo not given),inactive
7,CCCCc1nccn1CCn1ccnc1CCCC,inactive
8,CCn1c2ccccc2c2cc(NC(=O)CNC)ccc21,inactive
9,CCCOC(=O)c1[nH]c2c(c1C)C(=O)CC(c1cc(OC)c(OC)c(OC)c1)C2 (stereo not given),4.61 µM (active)
10,COc1ccc2c(c1)c(=Cc1ccc(N(C)C)cc1)c1cc(-c3ccccc3)[n+](C)n12,0.92 µM (active)
11,ClC1(Cl)CC1CSc1ncn[nH]1 (stereo not given),inactive
12,O=S1(=O)N=C(N(CCO)/N=C/c2ccccc2F)c2ccccc21,0.92 µM (active)
13,CC(C)(C)C(=O)c1c(N)[nH]c(C(=O)c2ccccc2)c1-c1ccc(F)cc1,inactive
14,O=C(O)c1ccc(F)c(S(=O)(=O)Nc2ccccc2)c1,inactive
15,COc1c(O)cccc1-c1nnn(CCC(=O)OCC(=O)c2ccccc2)n1,inactive
16,CCC(C)NC(=O)CN(C1CCCCC1)S(C)(=O)=O (stereo not given),inactive
17,CC(C)CC1(C(=O)NCc2ccccn2)C=CCN1C(=O)c1ccccc1 (stereo not given),inactive
18,CC(C)c1ccc(C(=O)OC2CCOC2=O)cc1 (stereo not given),inactive
19,COc1ccccc1OCCCn1c(-c2ccc(Cl)cc2)nc2ccccc2c1=O,inactive
20,Cc1ccsc1-c1nc(CSCC(=O)NCCN2CCCC2)c(C)o1,inactive
21,NC(N)=NCCCc1cn(CC(=O)N2CCNCC2)nn1,inactive
22,CC(=O)Nc1ccc(N2C(=O)CCC2=O)cc1C,inactive
23,O=C(CSc1ncccn1)NC(=O)NCc1ccccc1,inactive
24,Cc1ccc(NC(=O)CCNS(=O)(=O)c2ccc3c(c2)oc(=O)n3C)cc1C,inactive

row,Structure (SMILES),Potency
1,O=C(Nc1cccc2ncccc12)c1ccc(-c2ccc(Cl)cc2Cl)o1,20.6 µM (active)
2,COc1ccc(-c2csc3nc(-c4ccccc4F)oc(=O)c23)cc1OC,16.4 µM (active)
3,Cc1ccc(OCC(=O)Nc2ccc(-c3nc4ncccc4o3)cc2)cc1,inactive
4,Cc1ccc(-c2ccnc(-n3ncc(C(=O)N(C)Cc4cccc5ncccc45)c3C3CC3)n2)o1,inactive
5,O=C(CN(C(=O)c1csnn1)c1cccc(F)c1)NCc1ccc(F)cc1,inactive
6,COc1ccc(S(=O)(=O)Nc2ccc3oc(C)c(C(C)=O)c3c2)cc1,5.17 µM (active)
7,Cc1nnc(Nc2ccccc2F)s1,inactive
8,CS(=O)(=O)N1CCN(C(=O)CSc2ccccc2)CC1,inactive
9,COC(=O)[C@H](Cc1ccccc1)NC(=O)Nc1ccc(S(N)(=O)=O)cc1,inactive
10,Nc1ncnc2c1ncn2[C@@H]1O[C@H](CNS(=O)(=O)c2ccc(-c3ccno3)s2)[C@@H](O)[C@H]1O,inactive
11,COc1nc(OC)nc(N(C)CCO)n1,inactive
12,S=C(NN=Cc1ccccn1)Nc1ccccn1,1.46 µM (active)
13,CCOC(=O)c1cnc(Nc2nc3ccccc3o2)nc1CSC(=S)N1CCCCC1,0.0326 µM (active)
14,COc1ccccc1C1C(C(N)=O)=C(C)Nc2nc(CCCO)nn21 (stereo not given),inactive
15,Cc1ccn2cc(-c3nonc3C)cc2c1,inactive
16,Cc1ccc(CN2CCNC(=O)C2CC(=O)NCc2csc(C(C)C)n2)cc1 (stereo not given),inactive
17,COc1ccc(S(=O)(=O)N(CC(=O)N/N=C/c2ccccc2C(=O)O)c2ccccc2OC)cc1,inactive
18,CSc1nsc(SCC(=O)Nc2cc(C(=O)O)ccc2C)n1,inactive
19,O=C1CC(c2c(F)cccc2Cl)C(n2cncn2)C(O)=C1C1NCCc2ccccc21 (stereo not given),inactive
20,Cc1nn(C)cc1S(=O)(=O)N1CCN(c2ccc(F)cc2)CC1,inactive
21,CSc1sc(C(=O)NNC(=O)c2ccc(Cl)cc2)c2c1C=CCC2,inactive
22,CCOC(=O)c1cc2cc(OC)ccc2n1C1CCN(C)CC1,18.4 µM (active)
23,COc1ccc(S(=O)(=O)NCCc2c[nH]c3ccccc23)cc1OC,inactive
24,COc1ccc(C(=O)Nc2cccc(NC(=O)c3ccc(OC)cc3OC)n2)c(OC)c1,2.59 µM (active)

row,Structure (SMILES),Potency
1,O=C(OCC(=O)N1CCCC1=O)c1cc(S(=O)(=O)N2CCOCC2)ccc1Cl,inactive
2,C/C(CC(=O)N1CCN(C=O)CC1)=N\NC(=O)c1ccc(Br)cc1,inactive
3,CC(C)(C)C(=O)COC(=O)c1cc(S(=O)(=O)N2CCCCC2)ccc1N1CCOCC1,inactive
4,CCn1cc(C(=O)NCc2ccc(C)cc2)c(=O)c2cc(S(=O)(=O)N3CCc4ccccc4C3)ccc21,11.6 µM (active)
5,CCc1ccc(N(CC(=O)NCc2cccnc2)S(=O)(=O)c2ccccc2)cc1,inactive
6,CCCc1cc(=O)oc2c(C)c(OC(C)C(=O)NCC(O)c3ccccc3)ccc12 (stereo not given),inactive
7,Cc1ccc(NC(=O)C(Cc2ccccc2)NS(=O)(=O)c2ccc3c(c2)oc(=O)n3C)cc1C (stereo not given),inactive
8,COc1ccc(/C=C(\C#N)c2c[nH]c3ccccc23)cc1,0.651 µM (active)
9,O=C(COc1cccc(F)c1)Oc1ccc(C(=O)c2ccccc2)cc1,inactive
10,CSCCC(NC(=O)c1ccco1)C(=O)Nc1cc(C)ccn1 (stereo not given),inactive
11,O=c1cccc(-c2ccc(Br)cc2)o1,inactive
12,CCOC(=O)COc1cc(OCC(=O)OCC)c2c(=O)cc(-c3ccccc3)oc2c1,inactive
13,Cc1cccc(NC(=O)CSc2nnc(NC(=O)CN3CCOCC3)s2)c1,inactive
14,C=CCn1c(COc2ccc(F)cc2)nnc1SCC(=O)Nc1cccc(S(N)(=O)=O)c1,inactive
15,O=C(Nc1nnc(-c2ccc(F)cc2)s1)c1c(F)cccc1Cl,inactive
16,CN(CC(=O)Nc1ccccc1[N+](=O)[O-])Cc1ccc(Br)cc1,inactive
17,Cc1nc(C)c(C(=O)Nc2cccc(C)c2C)o1,inactive
18,O=C(NCCCN1CCOCC1)c1ccc(N2CCCC2)c([N+](=O)[O-])c1,inactive
19,CCOC1=C2CN(S(=O)(=O)c3ccc(C)cc3)[C@H](c3cccs3)C[C@H]2[C@H]2C(=O)N(c3ccccc3)C(=O)[C@H]2C1,inactive
20,CCN(CC)C(=O)CSc1nc2ccccc2o1,inactive
21,CCS(=O)(=O)C1=NSC2=NC(=O)/C(=C\c3ccc(OS(=O)(=O)c4ccccc4)cc3)C(=N)N21,inactive
22,CCOc1ccc(CN2CCN(CCCc3ccccc3)C(CCO)C2)cc1 (stereo not given),20.6 µM (active)
